# Test results taken from PubChem BioAssay (NCI).
# Compounds without any hit were thinned out: in the full panel of roughly 83,000, 20% have a hit.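 48-hour exposure, single concentration, 96-well plates; percent growth endpoint where 0 means no net growth. Active: below 10.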 Values without a mark were called inactive. Activity calls are given as the source filed them.
# Tested on: SW-620 colon
# Assay: NCI-60 one-dose screen, 48 h (100 = growth as untreated, 0 = no growth, -100 = all killed)
# Settings: 10 µM unless noted
row,SMILES,growth
1,CCn1c(SCC(=O)c2ccc(Br)cc2)nnc1-c1ccncc1,102%
2,Cc1ccc(-n2c(=S)[nH]c3sc4c(c3c2=O)CCC(=O)C4)cc1,17.8%
3,C#Cc1cccc(Nc2ncnc3ccc(-c4cnc(N)nc4)cc23)c1,60.9%
4,CCCCN[C@H]1CC[C@@]2(C)[C@@H](CC[C@@]3(C)[C@H]2[C@H](O)C[C@H]2/C(=C(\CCC=C(C)C)C(=O)OC)[C@@H](OC(C)=O)C[C@@]23C)[C@@H]1C,95.9%
5,Fc1cc(F)cc(C(c2c[nH]c3ccccc23)c2c[nH]c3ccccc23)c1,93%
6,C#CCOc1cccc(Nc2ncnc3c(NC(=O)C=C)cccc23)c1,15.2%
7,COc1cc(CNS(=O)(=O)c2ccc(C)cc2)ccc1OCc1cn(-c2ccc(F)cc2)nn1,98.6%
8,CCc1ccc(C(=O)/C=C/C23c4ccccc4C(c4ccccc42)C2C(=O)NC(=O)C23)cc1 (centres undefined),8.84% (active)
9,Nc1ncnc2c1N=C(c1ccc(Cl)cc1)CC(c1ccc3c(c1)OCO3)N2 (centres undefined),100%
10,Cc1ccc(S(=O)(=O)N2CCCC2CO)cc1 (centres undefined),96.8%
11,CC(=O)Nc1nc2ccc(NS(=O)(=O)c3cccc4c(N(C)C)cccc34)cc2[nH]1,38.7%
12,COC(C(=O)[C@@H](O)[C@@H](C)O)[C@@H]1Cc2cc3cc(O[C@H]4C[C@@H](O[C@H]5C[C@@H](O)[C@H](O)C(C)O5)[C@H](O)C(C)O4)c(C)c(O)c3c(O)c2C(=O)[C@H]1O[C@H]1C[C@@H](O[C@H]2C[C@@H](O[C@H]3C[C@@H](O)[C@H](OC)C(C)O3)[C@@H](O)C(C)O2)[C@H](O)C(C)O1 (some centres undefined),11.3%
13,Cc1nn(-c2ccccc2)c(Oc2ccccn2)c1-c1nc2ccccc2s1,105%
14,CC(C)(C)n1cc(-c2ccnc(NCCNS(=O)(=O)c3cccc4ccccc34)c2)c(-c2cccc(F)c2)n1,-26% (active)
